PubChem BioAssay (EPA / NIEHS)
Activity calls are given as the source filed them. The calls were made as follows: active = hit-call score of the fitted dose curve at least 0.9, where 1 is the maximum; inactive = score below 0.9.

Tests used:
Settings in all cases: mRNA level, 48 h; actives raise or lower the signal
[1] = read-out: Glutamate-cysteine ligase catalytic (GCLC), GCLC (gene 2729); assay: LTEA_HepaRG_GCLC: Life Technologies and Expression Analysis (LTEA) Assay for Glutamate-cysteine ligase catalytic (GCLC) using HepaRG (AID 2283498)
Method in brief: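 Differentiated human HepaRG cells, plated 48 h then switched to serum-free induction medium, were exposed in duplicate for 48 h to 8 half-log concentrations topping at 100 uM in 0.5% DMSO. GCLC mRNA was quantified by qRT-PCR against ACTB, GAPDH and POLR2A.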

[2] = read-out: growth arrest and DNA damage 45 (GADD45G), GADD45G (gene 10912); assay: LTEA_HepaRG_GADD45G: Life Technologies and Expression Analysis (LTEA) Assay for growth arrest and DNA damage 45 (GADD45G) using HepaRG (AID 2283499)
Method in brief: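 Human hepatic HepaRG line treated 48 h with chemicals (eight concentrations, half-log steps from 100 uM); transcript induction or repression of GADD45G scored by qRT-PCR versus DMSO vehicle.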

[3] = read-out: Glutamate-cysteine ligase regulatory (GCLM), GCLM (gene 2730); assay: LTEA_HepaRG_GCLM: Life Technologies and Expression Analysis (LTEA) Assay for Glutamate-cysteine ligase regulatory (GCLM) using HepaRG (AID 2283500)
Method in brief: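 Human liver HepaRG cultures receive test chemicals for 48 hours at up to 100 uM in 0.5% DMSO. GCLM expression is measured by qRT-PCR and analysed for increases or decreases against vehicle.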

[4] = read-out: Glutathione S-transferase M3 (GSTM3), GSTM3 (gene 2947); assay: LTEA_HepaRG_GSTM3: Life Technologies and Expression Analysis (LTEA) Assay for Glutathione S-transferase M3 (GSTM3) using HepaRG (AID 2283501)
Method in brief: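 Changes in GSTM3 expression, an oxidative-stress marker, were scored by bidirectional curve fitting against 0.5% DMSO vehicle. Human HepaRG cultures received chemicals for 48 h in duplicate, highest concentration 100 uM with half-log dilutions.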

[5] = read-out: 3-Hydroxy-3-Methylglutaryl-CoA Synthase 2 (HMGCS2), HMGCS2 (gene 3158); assay: LTEA_HepaRG_HMGCS2: Life Technologies and Expression Analysis (LTEA) Assay for 3-Hydroxy-3-Methylglutaryl-CoA Synthase 2 (HMGCS2) using HepaRG (AID 2283504)
Method in brief: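 Expression of HMGCS2 in human HepaRG liver cells is measured by qRT-PCR 48 h after dosing (highest 100 uM, half-log series, 0.5% DMSO). Values come from bidirectional concentration-response fitting with DMSO as baseline.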

HGF (gene 3082) = assay: LTEA_HepaRG_HGF: Life Technologies and Expression Analysis (LTEA) Assay for Hepatocyte Growth Facto (HGF) using HepaRG (AID 2283505)
Method in brief: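 Gain or loss of HGF mRNA in human HepaRG liver cells after 48 h chemical exposure; eight concentrations up to 100 uM with 0.5% DMSO vehicle, quantified by TaqMan qRT-PCR.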

[6] = read-out: Insulin Like Growth Factor 1 (IGF1), IGF1 (gene 3479); assay: LTEA_HepaRG_IGF1: Life Technologies and Expression Analysis (LTEA) Assay for Insulin Like Growth Factor 1 (IGF1) using HepaRG (AID 2283506)
Method in brief: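 Using human HepaRG liver cells, IGF1 transcript induction or suppression is measured 48 h after dosing across eight concentrations capped at 100 uM. Values derive from bidirectional concentration-response fitting with DMSO as baseline.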

[7] = read-out: Intercellular Adhesion Molecule 1 (ICAM1), ICAM1 (gene 3383); assay: LTEA_HepaRG_ICAM1: Life Technologies and Expression Analysis (LTEA) Assay for Intercellular Adhesion Molecule 1 (ICAM1) using HepaRG (AID 2283507)
Method in brief: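 Gain or loss of transcript in HepaRG hepatic cells is quantified by qRT-PCR after 48 h chemical exposure (up to 100 uM, half-log steps), with DMSO as baseline.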

[8] = read-out: Insulin-like growth factor-binding protein 1 (IGFBP1), IGFBP1 (gene 3484); assay: LTEA_HepaRG_IGFBP1: Life Technologies and Expression Analysis (LTEA) Assay for Insulin-like growth factor-binding protein 1 (IGFBP1) using HepaRG (AID 2283508)
Method in brief: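 mRNA induction or loss was quantified by qRT-PCR after 48 h chemical exposure of human HepaRG cells, with 0.5% DMSO as vehicle and baseline. Concentration-response over eight points up to 100 uM.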

[9] = read-out: Interleukin 6 (IL6), IL6 (gene 3569); assay: LTEA_HepaRG_IL6: Life Technologies and Expression Analysis (LTEA) Assay for Interleukin 6 (IL6) using HepaRG (AID 2283509)
Method in brief: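 Differentiated human HepaRG cells, plated 48 h then switched to serum-free induction medium, were exposed in duplicate for 48 h to eight half-log concentrations up to 100 uM in 0.5% DMSO. IL6 mRNA measured by qRT-PCR, normalized to ACTB/GAPDH/POLR2A.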

[10] = read-out: Interleukin 6 Receptor (IL6R), IL6R (gene 3570); assay: LTEA_HepaRG_IL6R: Life Technologies and Expression Analysis (LTEA) Assay for Interleukin 6 Receptor (IL6R) using HepaRG (AID 2283510);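 as to AC50: TaqMan qRT-PCR signal normalized to ACTB GAPDH and POLR2A housekeeping genes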
Method in brief: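 Concentration-response in human liver HepaRG cells: eight concentrations from 100 uM downward by half-logs, 48 h exposure, 0.5% DMSO vehicle. IL6R mRNA change measured by qRT-PCR and fitted in both directions relative to vehicle.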

[11] = read-out: Potassium channel subfamily K member 1 (KCNK1), KCNK1 (gene 3775); assay: LTEA_HepaRG_KCNK1: Life Technologies and Expression Analysis (LTEA) Assay for Potassium channel subfamily K member 1 (KCNK1) using HepaRG (AID 2283511)
Method in brief: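 Differentiated human HepaRG cells in serum-free induction medium were exposed in duplicate for 48 h to 8 half-log concentrations up to 100 uM in 0.5% DMSO. KCNK1 mRNA was measured by TaqMan qRT-PCR, normalized to ACTB, GAPDH and POLR2A, and fitted bidirectionally versus DMSO.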

[12] = read-out: Keratin 19 (KRT19), KRT19 (gene 3880); assay: LTEA_HepaRG_KRT19: Life Technologies and Expression Analysis (LTEA) Assay for Keratin 19 (KRT19) using HepaRG (AID 2283512)
Method in brief: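 Gene-expression endpoint in the human liver line HepaRG after 48 h exposure to up to 100 uM test chemical with 0.5% DMSO vehicle; KRT19 mRNA by qRT-PCR, analyzed bidirectionally versus DMSO.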

[13] = read-out: JUN Transcription Factor, JUN (gene 3725); assay: LTEA_HepaRG_JUN: Life Technologies and Expression Analysis (LTEA) Assay for JUN Transcription Factor using HepaRG (AID 2283513)
Method in brief: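 Human HepaRG liver cells receive test chemicals in 0.5% DMSO for 48 h across an eight-point range topping at 100 uM. Expression changes in JUN are scored in both directions against the DMSO vehicle.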

[14] = read-out: Lipase C (LIPC), LIPC (gene 3990); assay: LTEA_HepaRG_LIPC: Life Technologies and Expression Analysis (LTEA) Assay for Lipase C (LIPC) using HepaRG (AID 2283514)
Method in brief: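 Differentiated human HepaRG cells in serum-free induction medium were exposed in duplicate for 48 h to eight concentrations (top 100 uM, half-log steps, 0.5% DMSO). LIPC mRNA was quantified by TaqMan qRT-PCR, normalized to ACTB, GAPDH and POLR2A, with bidirectional fitting versus DMSO.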

[15] = read-out: Lipoprotein lipase (LPL), LPL (gene 4023); assay: LTEA_HepaRG_LPL: Life Technologies and Expression Analysis (LTEA) Assay for Lipoprotein lipase (LPL) using HepaRG (AID 2283515)
Method in brief: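 Differentiated human HepaRG cells in serum-free induction medium were exposed in duplicate for 48 h to eight half-log concentrations (top 100 uM) in 0.5% DMSO. LPL mRNA was quantified by TaqMan qRT-PCR, normalized to ACTB, GAPDH and POLR2A.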

[16] = read-out: MicroRNA 122 (MIR122), gene 406906; assay: LTEA_HepaRG_MIR122: Life Technologies and Expression Analysis (LTEA) Assay for MicroRNA 122 (MIR122) using HepaRG (AID 2283516); also: the transcript read is the microRNA miR-122
Method in brief: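 HepaRG, 48 h exposure, 8-pt half-log from 100 uM, 0.5% DMSO; TaqMan qRT-PCR; bidirectional fit vs DMSO.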

[17] = read-out: matrix metalloproteinase-10 (MMP10), MMP10 (gene 4319); assay: LTEA_HepaRG_MMP10: Life Technologies and Expression Analysis (LTEA) Assay for matrix metalloproteinase-10 (MMP10) using HepaRG (AID 2283517)
Method in brief: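 HepaRG, collagen I, ~100,000 cells/well; serum-free induction medium; 48 h exposure, duplicate, 8-pt half-log to 100 uM, 0.5% DMSO. Readout: TaqMan qRT-PCR, normalized to ACTB/GAPDH/POLR2A; bidirectional fit vs DMSO.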

[18] = read-out: Heat shock 70 kDa protein 1 (HSPA1A), gene 3303; assay: LTEA_HepaRG_HSPA1A: Life Technologies and Expression Analysis (LTEA) Assay for Heat shock 70 kDa protein 1 (HSPA1A) using HepaRG (AID 2283502)
Method in brief: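 HSPA1A induction in human HepaRG liver cells is measured after 48 h of chemical treatment (100 uM maximum, 0.5% DMSO vehicle). Expression comes from qRT-PCR normalized to endogenous controls.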

[19] = read-out: Hypoxia-inducible factor 1-alpha (Homo sapiens) (UniProt Q16665); assay: LTEA_HepaRG_HIF1A: Life Technologies and Expression Analysis (LTEA) Assay for Hypoxia-inducible factor 1 (HIF1A) Trancription factor using HepaRG (AID 2283503)
Method in brief: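 HepaRG, 48 h exposure, 8-pt half-log series from 100 uM, 0.5% DMSO vehicle, duplicates. Readout: HIF1A transcript by qRT-PCR (Fluidigm array), housekeeping-normalised. Bidirectional curve fit vs DMSO baseline.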

Measured: AC50

Hypoxia-inducible factor 1-alpha (Homo sapiens), sequence (Q16665 whole entry, looked up): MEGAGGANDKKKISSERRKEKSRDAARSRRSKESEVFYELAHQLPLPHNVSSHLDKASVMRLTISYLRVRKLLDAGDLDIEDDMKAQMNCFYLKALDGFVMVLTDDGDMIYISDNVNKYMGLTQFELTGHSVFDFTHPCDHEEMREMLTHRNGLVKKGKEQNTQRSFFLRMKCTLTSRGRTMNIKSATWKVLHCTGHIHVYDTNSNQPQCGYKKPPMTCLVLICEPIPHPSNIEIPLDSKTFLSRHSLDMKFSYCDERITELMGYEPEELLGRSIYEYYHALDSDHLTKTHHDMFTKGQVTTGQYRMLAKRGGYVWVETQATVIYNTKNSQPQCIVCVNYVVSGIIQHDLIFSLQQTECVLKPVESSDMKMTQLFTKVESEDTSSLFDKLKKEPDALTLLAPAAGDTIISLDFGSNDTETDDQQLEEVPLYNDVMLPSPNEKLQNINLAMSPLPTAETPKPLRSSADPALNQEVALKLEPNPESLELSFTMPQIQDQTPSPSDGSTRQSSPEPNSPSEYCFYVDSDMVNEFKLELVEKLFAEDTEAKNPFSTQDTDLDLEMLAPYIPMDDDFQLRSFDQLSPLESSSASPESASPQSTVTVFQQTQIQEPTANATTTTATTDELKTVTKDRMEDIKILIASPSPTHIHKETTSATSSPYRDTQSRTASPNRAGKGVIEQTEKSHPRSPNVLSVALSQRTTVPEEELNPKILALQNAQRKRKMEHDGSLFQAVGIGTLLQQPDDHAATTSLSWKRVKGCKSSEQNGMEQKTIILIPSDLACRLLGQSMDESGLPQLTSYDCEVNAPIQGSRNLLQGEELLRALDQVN

CCCCN1C(=O)[C@@H]([C@H](O)C2CCCCC2)NC(=O)C12CCN(Cc1ccc(Oc3ccc(C(=O)O)cc3)cc1)CC2
active: [1] 2.25 µM | [2] 4.63 µM | [4] 4.76 µM | [5] 5.05 µM | HGF (gene 3082) 9.25 µM | [6] 9.61 µM | [7] 2.32 µM | [8] 2.45 µM | [9] 2.99 µM | [10] 2.65 µM | [11] 0.391 µM | [14] 3.67 µM | [15] 1.71 µM | [16] 3.52 µM | [17] 11.9 µM
inactive: [3] | [12] | [13]

CCc1ccc(O)c(C(C)(C)C)c1
not listed: [4] | [15]
inactive: all other assays above

Cn1cc[nH]c1=S
not listed: HGF (gene 3082) | [18] | [19]
inactive: all other assays above

CCc1cccc(CC)c1N
not listed: [9] | [19]
inactive: all other assays above

CCOc1ccc2[nH]cc(C(=O)NCc3ccccc3)c(=O)c2n1
active: [6] 15.8 µM | [12] 12.1 µM
not listed: [15] | [19]
inactive: all other assays above

CCCOc1ccc(S(=O)(=O)N2CCN(CC)CC2)cc1-c1nc2c(CC)n(Cc3ccccn3)nc2c(=O)[nH]1
active: [2] 77.9 µM | [18] 25.3 µM | [6] 14.5 µM | [8] 68.3 µM | [15] 56.7 µM
not listed: [9]
inactive: all other assays above

O=S(=O)(O)c1ccc(N=Nc2c(O)ccc3cc(S(=O)(=O)O)ccc23)cc1
not listed: [4] | [15]
inactive: all other assays above

C[C@]12C=CC(=O)C=C1CC[C@H]1[C@@H]3C[C@@H](O)[C@](O)(C(=O)CO)[C@@]3(C)C[C@H](O)[C@@]12F
not listed: [9] | [18]
inactive: all other assays above

CC(=O)c1ccccc1
not listed: [18] | [19]
inactive: all other assays above

CCCCCCCCCCCCCCO
not listed: [9] | [19]
inactive: all other assays above

CC(C)C(=O)Nc1ccc([N+](=O)[O-])c(C(F)(F)F)c1
active: [2] 85.6 µM | [3] 50 µM | [4] 50 µM | [5] 72.8 µM | HGF (gene 3082) 66.9 µM | [6] 37.8 µM | [7] 87.3 µM | [8] 66.7 µM | [9] 85 µM | [12] 23.5 µM | [14] 55.5 µM | [15] 85.7 µM | [16] 60.8 µM | [17] 50 µM
inactive: [1] | [10] | [11] | [13]

c1ccc(C(O[C@@H]2CCCN(CCc3ccc4c(c3)OCO4)C2)c2ccccc2)cc1
active: [2] 75.3 µM | [4] 90.3 µM | [18] 80.4 µM | [5] 80.8 µM | HGF (gene 3082) 50 µM | [6] 58 µM | [7] 85.3 µM | [8] 86.9 µM | [12] 40.3 µM | [14] 76.5 µM | [16] 69.7 µM
inactive: [1] | [3] | [9] | [10] | [11] | [13] | [15] | [17]

NNC(=O)c1ccncc1
not listed: [9] | [15] | [18] | [19]
inactive: all other assays above

CC(C)c1nnc2ccc(-c3ocnc3-c3cc(F)ccc3F)cn12
active: [2] 0.0565 µM | [5] 59.1 µM | [6] 66.1 µM | [8] 12.8 µM | [12] 18.7 µM | [14] 83.4 µM | [16] 50 µM
not listed: HGF (gene 3082) | [15] | [18]
inactive: all other assays above
